Data on four compounds can be found in PubChem BioAssay (EPA / NIEHS).

What all share (conditions): mRNA level, 48 h; actives raise or lower the signal
Read-out in one test: MYC, MYC (gene 4609)
In words: LTEA_HepaRG_MYC: Life Technologies and Expression Analysis (LTEA) Assay for MYC using HepaRG (AID 2283518). Summed up:
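Cells are thawed, plated and cultured 48 h, then treated for 48 h with test chemicals (eight half-log concentrations from 100 uM, 0.5% DMSO vehicle). RNA is isolated and MYC expression quantified by qRT-PCR against three housekeeping genes.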

Read-out in test [1]: matrix metalloproteinase-3 (MMP3), MMP3 (gene 4314)
The test is described as follows: LTEA_HepaRG_MMP3: Life Technologies and Expression Analysis (LTEA) Assay for matrix metalloproteinase-3 (MMP3) using HepaRG (AID 2283519). A digest of the protocol: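 Differentiated human HepaRG cells, plated 48 h on collagen I, were exposed in duplicate for 48 h in serum-free induction medium to eight half-log concentrations up to 100 uM in 0.5% DMSO. MMP3 mRNA was quantified by TaqMan qRT-PCR, normalised to ACTB, GAPDH and POLR2A.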

Read-out in test [2]: Paternally Expressed 10 (PEG10), PEG10 (gene 23089)
The test is described as follows: LTEA_HepaRG_PEG10: Life Technologies and Expression Analysis (LTEA) Assay for Paternally Expressed 10 (PEG10) using HepaRG (AID 2283520). Summed up:
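HepaRG, 48 h post-plating → serum-free induction medium → 48 h chemical exposure (duplicate, 8-pt, max 100 uM, half-log, 0.5% DMSO) → lysis in RLT → TaqMan qRT-PCR for PEG10, ACTB/GAPDH/POLR2A normalisation.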

Read-out in test [3]: Nuclear factor NF-kappa-B p105 subunit (Homo sapiens) (UniProt P19838)
The test is described as follows: LTEA_HepaRG_NFKB1: Life Technologies and Expression Analysis (LTEA) Assay for Nuclear Factor Kappa B Subunit 1 (NFKB1) using HepaRG (AID 2283521). Summed up:
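NFKB1 transcript was measured by TaqMan qRT-PCR on Fluidigm arrays, normalised to three housekeeping genes and fitted in both directions against 0.5% DMSO. HepaRG cells were dosed in duplicate for 48 h in serum-free induction medium, eight half-log steps from 100 uM.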

Read-out in test [4]: Protein phosphatase 2A (PPP2R4), PTPA (gene 5524)
In words: LTEA_HepaRG_PPP2R4: Life Technologies and Expression Analysis (LTEA) Assay for Protein phosphatase 2A (PPP2R4) using HepaRG (AID 2283522). Summed up:
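Readout is PPP2R4 transcript level by microfluidic qRT-PCR after 48 h chemical treatment of human HepaRG liver cells. Concentrations spanned 100 uM downward in half-log steps; gain or loss of signal was fitted relative to DMSO.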

Read-out in test [5]: Phosphatase and tensin (PTEN), PTEN (gene 5728)
The test is described as follows: LTEA_HepaRG_PTEN: Life Technologies and Expression Analysis (LTEA) Assay for Phosphatase and tensin (PTEN) using HepaRG (AID 2283523). Summed up: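 Differentiated human HepaRG cells, plated 48 h then switched to serum-free induction medium, were exposed in duplicate for 48 h to eight half-log concentrations up to 100 uM in 0.5% DMSO. PTEN mRNA measured by TaqMan qRT-PCR, normalized to ACTB/GAPDH/POLR2A, bidirectional fit versus DMSO.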

Read-out in test [6]: solute carrier (SLC22A1), SLC22A1 (gene 6580)
The test is described as follows: LTEA_HepaRG_SLC22A1: Life Technologies and Expression Analysis (LTEA) Assay for solute carrier (SLC22A1) using HepaRG (AID 2283524). A digest of the protocol:
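Human HepaRG cells were plated 48 h, switched to serum-free induction medium, then exposed in duplicate for 48 h to 8-point half-log series from 100 uM in 0.5% DMSO. SLC22A1 mRNA measured by qRT-PCR, normalized to ACTB/GAPDH/POLR2A, fitted bidirectionally versus DMSO.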

Read-out in test [7]: Pyruvate Dehydrogenase Kinase 4 (PDK4), PDK4 (gene 5166)
The test is described as follows: LTEA_HepaRG_PDK4: Life Technologies and Expression Analysis (LTEA) Assay for Pyruvate Dehydrogenase Kinase 4 (PDK4) using HepaRG (AID 2283525). Summed up: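 Differentiated human HepaRG cells, pre-cultured 48 h, were exposed in duplicate for 48 h in serum-free induction medium to eight half-log concentrations up to 100 uM in 0.5% DMSO. PDK4 mRNA was quantified by qRT-PCR, normalized to ACTB, GAPDH and POLR2A, bidirectional fitting versus DMSO.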

Read-out in test [8]: NAD(P)H dehydrogenase [quinone] 1 (NQO1), NQO1 (gene 1728)
The test is described as follows: LTEA_HepaRG_NQO1: Life Technologies and Expression Analysis (LTEA) Assay for NAD(P)H dehydrogenase [quinone] 1 (NQO1) using HepaRG (AID 2283526). A digest of the protocol: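 HepaRG, 48 h post-plating → serum-free induction medium → test chemical 48 h (duplicate, 100 uM top, half-log x8, 0.5% DMSO) → RNA isolation → qRT-PCR, ACTB/GAPDH/POLR2A normalization; bidirectional curve fit vs DMSO baseline.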

Read-out in test [9]: Nuclear factor erythroid 2-related factor 2 (Homo sapiens) (UniProt Q16236)
The test is described as follows: LTEA_HepaRG_NFE2L2: Life Technologies and Expression Analysis (LTEA) Assay for Nuclear factor erythroid 2-related factor 2 (NFE2L2) Transcription Factor using HepaRG (AID 2283527). A digest of the protocol: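 Differentiated human HepaRG cells in serum-free induction medium were exposed for 48 h to eight concentrations (top 100 uM, half-log dilutions, 0.5% DMSO), in duplicate. NFE2L2 mRNA was quantified by TaqMan qRT-PCR, normalized to ACTB, GAPDH and POLR2A, with bidirectional fitting versus DMSO.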

Read-out in test [10]: succinate dehydrogenase complex iron sulfur subunit B (SDHB), SDHB (gene 6390)
The test is described as follows: LTEA_HepaRG_SDHB: Life Technologies and Expression Analysis (LTEA) Assay for succinate dehydrogenase complex iron sulfur subunit B (SDHB) using HepaRG (AID 2283528). A digest of the protocol:
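SDHB transcript level read by TaqMan qRT-PCR, housekeeping-normalised (ACTB, GAPDH, POLR2A), after 48 h chemical treatment of plated HepaRG cells; eight concentrations top 100 uM, half-log steps, 0.5% DMSO, duplicates; fitted both directions against DMSO.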

Read-out in test [11]: Signal transducer and activator of transcription 3 (Homo sapiens) (UniProt P40763)
The test is described as follows: LTEA_HepaRG_STAT3: Life Technologies and Expression Analysis (LTEA) Assay for Signal transducer and activator of transcription (STAT3) using HepaRG (AID 2283529). A digest of the protocol: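 Differentiated human HepaRG cells in serum-free induction medium were exposed in duplicate for 48 h to eight half-log concentrations up to 100 uM in 0.5% DMSO. STAT3 mRNA was quantified by TaqMan qRT-PCR, normalized to ACTB, GAPDH and POLR2A, and fitted bidirectionally against DMSO.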

Read-out in test [12]: solute carrier (SLCO1B1), SLCO1B1 (gene 10599)
In words: LTEA_HepaRG_SLCO1B1: Life Technologies and Expression Analysis (LTEA) Assay for solute carrier (SLCO1B1) using HepaRG (AID 2283530). Summed up: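 Gain or loss of SLCO1B1 mRNA is fitted against the 0.5% DMSO vehicle in human HepaRG liver cells treated 48 h at up to 100 uM in half-log steps. Expression comes from qRT-PCR normalized to endogenous controls.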

Read-out in test [13]: sulfotransferase 2A1 (SULT2A1), SULT2A1 (gene 6822)
In words: LTEA_HepaRG_SULT2A1: Life Technologies and Expression Analysis (LTEA) Assay for sulfotransferase 2A1 (SULT2A1) using HepaRG (AID 2283531). A digest of the protocol:
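Cells were plated and cultured 48 h, switched to serum-free induction medium, then dosed in duplicate for 48 h (8 concentrations, max 100 uM). RNA was isolated and SULT2A1 expression measured by qRT-PCR; gain or loss of signal fitted relative to DMSO.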

Read-out in test [14]: Transforming Growth Factor (TGFA), TGFA (gene 7039)
The test is described as follows: LTEA_HepaRG_TGFA: Life Technologies and Expression Analysis (LTEA) Assay for Transforming Growth Factor (TGFA) using HepaRG (AID 2283532). A digest of the protocol:
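Differentiated human HepaRG cells, plated 48 h then switched to serum-free induction medium, were exposed in duplicate for 48 h to 8-point half-log series from 100 uM in 0.5% DMSO. TGFA mRNA measured by qRT-PCR, normalized to ACTB/GAPDH/POLR2A, bidirectional fit versus DMSO.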

Read-out in test [15]: Transforming Growth Factor (TGFB1), TGFB1 (gene 7040)
In words: LTEA_HepaRG_TGFB1: Life Technologies and Expression Analysis (LTEA) Assay for Transforming Growth Factor (TGFB1) Transporter using HepaRG (AID 2283533). A digest of the protocol: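 Expression change of TGFB1 in human HepaRG cells is measured after a 48 h chemical exposure, up to 100 uM in 0.5% DMSO vehicle. Curves are fitted in both directions relative to the DMSO baseline.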

Read-out in another test: TIMP1, TIMP1 (gene 7076)
The test is described as follows: LTEA_HepaRG_TIMP1: Life Technologies and Expression Analysis (LTEA) Assay for TIMP1 using HepaRG (AID 2283534). Summed up: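 We dosed human liver HepaRG cultures for 48 hours with up to 100 uM test chemical and measured TIMP1 expression by qRT-PCR. Activity in either direction is fitted relative to the 0.5% DMSO vehicle.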

Read-out in test [16]: Tumor necrosis factor receptor 1 (TNFRSF1A), TNFRSF1A (gene 7132)
The test is described as follows: LTEA_HepaRG_TNFRSF1A: Life Technologies and Expression Analysis (LTEA) Assay for Tumor necrosis factor receptor 1 (TNFRSF1A) using HepaRG (AID 2283535). A digest of the protocol: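 Expression of TNFRSF1A in human HepaRG liver cells was measured by qRT-PCR 48 h after chemical dosing (maximum 100 uM). Bidirectional curve fitting used 0.5% DMSO as baseline.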

Read-out in test [17]: Thyroid Hormone Responsive (THRSP), THRSP (gene 7069)
The test is described as follows: LTEA_HepaRG_THRSP: Life Technologies and Expression Analysis (LTEA) Assay for Thyroid Hormone Responsive (THRSP) using HepaRG (AID 2283536). Summed up:
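Differentiated human HepaRG cells were exposed in duplicate for 48 h in serum-free induction medium to eight concentrations (top 100 uM, half-log steps, 0.5% DMSO). Expression was quantified by TaqMan qRT-PCR, normalized to ACTB, GAPDH and POLR2A, with bidirectional fitting against DMSO.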

Read-out in test [18]: Cellular tumor antigen p53 (Homo sapiens) (UniProt P04637)
In words: LTEA_HepaRG_TP53: Life Technologies and Expression Analysis (LTEA) Assay for Tumor Protein P53 (TP53) using HepaRG (AID 2283537). A digest of the protocol:
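TP53 transcript measured by qRT-PCR, normalized to three housekeeping genes, after 48 h treatment of human HepaRG cultures with chemicals from 100 uM downward in half-log steps (0.5% DMSO vehicle, serum-free induction medium). Up- or down-regulation fitted against DMSO.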

The source made the active and inactive calls. The calls were made as follows: active = hit-call score of the fitted dose curve at least 0.9, where 1 is the maximum; inactive = score below 0.9.

Sequence of Nuclear factor erythroid 2-related factor 2 (Homo sapiens) (Q16236 whole entry, looked up): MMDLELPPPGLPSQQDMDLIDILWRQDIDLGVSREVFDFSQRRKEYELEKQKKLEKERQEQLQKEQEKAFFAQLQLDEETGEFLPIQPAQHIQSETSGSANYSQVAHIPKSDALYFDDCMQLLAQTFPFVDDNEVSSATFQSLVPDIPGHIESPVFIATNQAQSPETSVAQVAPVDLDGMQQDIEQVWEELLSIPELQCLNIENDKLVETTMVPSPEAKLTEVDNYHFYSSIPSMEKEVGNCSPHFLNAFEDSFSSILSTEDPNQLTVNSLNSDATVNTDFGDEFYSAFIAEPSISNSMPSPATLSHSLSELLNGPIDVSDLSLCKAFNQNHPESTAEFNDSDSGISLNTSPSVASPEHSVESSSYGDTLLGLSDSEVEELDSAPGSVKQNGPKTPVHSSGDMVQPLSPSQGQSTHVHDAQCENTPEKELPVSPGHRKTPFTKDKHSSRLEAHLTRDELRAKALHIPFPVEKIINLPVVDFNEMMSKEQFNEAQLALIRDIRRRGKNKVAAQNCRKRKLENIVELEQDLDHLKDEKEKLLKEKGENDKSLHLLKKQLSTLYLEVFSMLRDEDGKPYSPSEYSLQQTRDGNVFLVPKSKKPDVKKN
Sequence of Signal transducer and activator of transcription 3 (Homo sapiens) (P40763 whole entry, looked up): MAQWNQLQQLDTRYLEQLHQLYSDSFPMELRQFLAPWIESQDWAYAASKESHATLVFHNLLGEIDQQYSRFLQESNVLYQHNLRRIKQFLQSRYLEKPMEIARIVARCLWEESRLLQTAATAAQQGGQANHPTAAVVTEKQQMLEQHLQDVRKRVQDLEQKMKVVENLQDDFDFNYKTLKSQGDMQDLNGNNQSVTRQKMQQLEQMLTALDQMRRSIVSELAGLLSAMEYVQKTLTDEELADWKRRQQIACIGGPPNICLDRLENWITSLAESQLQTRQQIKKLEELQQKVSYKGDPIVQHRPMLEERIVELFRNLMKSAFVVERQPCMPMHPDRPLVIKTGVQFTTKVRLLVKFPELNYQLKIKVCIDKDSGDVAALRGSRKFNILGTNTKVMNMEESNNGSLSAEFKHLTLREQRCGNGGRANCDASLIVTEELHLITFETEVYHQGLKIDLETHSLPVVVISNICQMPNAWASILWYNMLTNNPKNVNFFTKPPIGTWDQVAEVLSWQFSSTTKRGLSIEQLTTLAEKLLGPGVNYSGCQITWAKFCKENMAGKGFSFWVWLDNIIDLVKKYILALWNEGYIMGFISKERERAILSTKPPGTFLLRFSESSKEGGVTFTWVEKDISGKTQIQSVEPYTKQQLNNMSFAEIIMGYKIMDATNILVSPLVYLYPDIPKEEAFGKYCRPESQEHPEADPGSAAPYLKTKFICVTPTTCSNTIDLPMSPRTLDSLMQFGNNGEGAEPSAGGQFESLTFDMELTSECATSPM
Sequence of Nuclear factor NF-kappa-B p105 subunit (Homo sapiens) (P19838 whole entry, looked up): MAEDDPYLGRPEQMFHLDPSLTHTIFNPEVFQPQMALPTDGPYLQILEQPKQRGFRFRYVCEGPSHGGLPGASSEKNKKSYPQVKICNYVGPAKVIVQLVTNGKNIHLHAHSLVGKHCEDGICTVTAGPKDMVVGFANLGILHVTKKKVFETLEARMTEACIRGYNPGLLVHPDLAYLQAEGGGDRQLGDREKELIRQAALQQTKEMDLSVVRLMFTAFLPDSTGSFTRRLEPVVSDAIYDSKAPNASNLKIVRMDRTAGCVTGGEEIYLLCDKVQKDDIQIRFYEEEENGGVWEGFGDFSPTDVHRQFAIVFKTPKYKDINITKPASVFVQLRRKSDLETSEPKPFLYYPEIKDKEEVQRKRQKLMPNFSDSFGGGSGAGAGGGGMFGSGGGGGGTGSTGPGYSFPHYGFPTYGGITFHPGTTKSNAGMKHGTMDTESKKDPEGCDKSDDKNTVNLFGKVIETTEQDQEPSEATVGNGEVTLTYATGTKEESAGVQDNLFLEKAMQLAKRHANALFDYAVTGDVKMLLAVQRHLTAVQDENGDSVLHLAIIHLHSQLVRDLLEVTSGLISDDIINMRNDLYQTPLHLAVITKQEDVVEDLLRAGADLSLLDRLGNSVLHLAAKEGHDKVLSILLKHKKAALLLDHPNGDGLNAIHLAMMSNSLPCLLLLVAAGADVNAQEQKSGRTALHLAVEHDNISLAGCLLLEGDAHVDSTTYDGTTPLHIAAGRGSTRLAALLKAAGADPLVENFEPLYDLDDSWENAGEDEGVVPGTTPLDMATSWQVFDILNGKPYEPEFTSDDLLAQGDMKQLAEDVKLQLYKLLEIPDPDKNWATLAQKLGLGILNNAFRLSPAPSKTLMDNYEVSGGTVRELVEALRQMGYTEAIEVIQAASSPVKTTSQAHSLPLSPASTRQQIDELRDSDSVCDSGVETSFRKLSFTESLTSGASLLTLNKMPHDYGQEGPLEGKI
Sequence of Cellular tumor antigen p53 (Homo sapiens) (P04637 whole entry, looked up): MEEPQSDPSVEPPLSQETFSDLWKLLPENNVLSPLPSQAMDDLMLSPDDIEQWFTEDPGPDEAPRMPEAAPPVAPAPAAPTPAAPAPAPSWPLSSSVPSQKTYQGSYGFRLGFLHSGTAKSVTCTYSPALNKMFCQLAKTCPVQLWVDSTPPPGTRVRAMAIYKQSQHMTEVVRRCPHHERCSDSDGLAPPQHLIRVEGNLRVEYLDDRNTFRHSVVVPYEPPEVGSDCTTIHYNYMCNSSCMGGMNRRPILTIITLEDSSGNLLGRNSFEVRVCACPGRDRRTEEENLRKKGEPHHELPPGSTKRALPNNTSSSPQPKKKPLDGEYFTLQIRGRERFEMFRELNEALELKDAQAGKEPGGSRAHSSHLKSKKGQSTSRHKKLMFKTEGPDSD

By AC50 is commonly meant the concentration at which the activity in the assay is half-maximal. `Cc1ccc(-c2cc(C(F)(F)F)nn2-c2ccc(S(N)(=O)=O)cc2)cc1`: the AC50 was 67.3 µM (active) in the test with MYC, MYC (gene 4609); 64.2 µM (active) in test [2]; 70.2 µM (active) in test [3]; 55.9 µM (active) in [6]; 62.7 µM (active) in test [9]; 89.2 µM (active) in test [11]. The AC50 in test [13] is 83.6 µM (active); in test [14], 73.1 µM (active); in test [15] it was 84.2 µM (active); with TIMP1, TIMP1 (gene 7076), 88 µM (active); in [16] it was 93.5 µM (active). Also, the compound was classed as inactive in test [1], in test [4], in test [5], in test [7], in test [8] and in test [10]. For the same compound, the call in test [12] and in [17] was inactive.

Regarding `CS(=O)(=O)c1ccc([C@@H](C[C@H]2CCC(=O)C2)C(=O)Nc2cnccn2)cc1Cl`, the AC50 with MYC, MYC (gene 4609) is 1.14 µM (active); in test [1], 1.16 µM (active); in [3] it was 1.38 µM (active); in [4], 0.49 µM (active); in [5], 10.1 µM (active); in test [6], 2.77 µM (active). In addition, the concentration at half-maximal activity (AC50) in test [7] is 0.913 µM (active); in test [8] it was 17.9 µM (active); in test [9], 0.738 µM (active); in [11], 50 µM (active); in test [12], 1.01 µM (active); in [14], 0.938 µM (active). Also, the concentration at half-maximal activity (AC50) in test [15] is 1.22 µM (active); in [16], 14.8 µM (active); in [17], 27.2 µM (active); in test [18], 1.09 µM (active). Also, the call in test [2], in [10] and in test [13] was inactive.

For the compound `COC(=O)CCCC(=O)OC`, the outcome in the test with MYC, MYC (gene 4609) is “inactive”; in test [1], “inactive”; in test [2] it was “inactive”; in test [3], “inactive”; in [4] it was “inactive”; in test [5], “inactive”. Besides, the outcome in [7], in test [8], in [9], in test [10], in test [11] and in test [12] was inactive. Besides, the outcome in test [13] was “inactive”; in test [14], “inactive”; in test [15] it was “inactive”; in the test with TIMP1, TIMP1 (gene 7076), “inactive”; in test [16], “inactive”; in test [17], “inactive”. The compound was classed as inactive in [18].

As for `O=C(O)c1cccnc1`, the outcome with MYC, MYC (gene 4609) is “inactive”; in test [1] it was “inactive”; in test [2] it was “inactive”; in test [3], “inactive”; in test [4], “inactive”; in test [5], “inactive”. Moreover, the compound was called inactive in [6], in [7], in test [8], in test [9], in test [10] and in [11]. For the same compound, the outcome in test [12] was “inactive”; in test [13] it was “inactive”; in [14], “inactive”; in test [15] it was “inactive”; with TIMP1, TIMP1 (gene 7076), “inactive”; in test [16], “inactive”. Also, in [17], the compound was called inactive.
